Data taken from article PMC11006913.

Tests used:
Experiment in all cases: PBM; 200 nM protein, PBS
Settings in all cases: dsDNA, one strand shown
ALX1 [1] = molecular target: ALX1 (Homo sapiens, UniProt Q15699 118-204, L144V)
ALX1 [2] = molecular target: ALX1 (Homo sapiens, UniProt Q15699 118-204, L144R)
ALX1 [3] = molecular target: ALX1 (Homo sapiens, UniProt Q15699 118-204)
ALX3 [4] = molecular target: ALX3 (Homo sapiens, UniProt O95076 139-225, N203Q)
HOXD13 [5] = molecular target: HOXD13 (Homo sapiens, UniProt P35453 263-343, T313R)
Sequence of HOXD13 (Homo sapiens, UniProt P35453 263-343, T313R) (P35453 263-343 T313R): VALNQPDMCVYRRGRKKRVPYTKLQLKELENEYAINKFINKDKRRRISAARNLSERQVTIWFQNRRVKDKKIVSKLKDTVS

HOXD13 [6] = molecular target: HOXD13 (Homo sapiens, UniProt P35453 263-343)
Sequence of HOXD13 (Homo sapiens, UniProt P35453 263-343) (P35453 263-343): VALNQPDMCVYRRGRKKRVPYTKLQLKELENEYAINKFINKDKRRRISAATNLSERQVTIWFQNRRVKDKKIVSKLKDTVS

ALX3 [7] = molecular target: ALX3 (Homo sapiens, UniProt O95076 139-225)
Sequence of ALX3 (Homo sapiens, UniProt O95076 139-225) (O95076 139-225): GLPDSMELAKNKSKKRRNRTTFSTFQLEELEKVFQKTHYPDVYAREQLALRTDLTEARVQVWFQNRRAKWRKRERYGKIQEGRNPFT

ALX3 [8] = molecular target: ALX3 (Homo sapiens, UniProt O95076 139-225, L168Q)
Sequence of ALX3 (Homo sapiens, UniProt O95076 139-225, L168Q) (O95076 139-225 L168Q): as the sequence (O95076 139-225) above, with L30Q counted along it

HOXD13 [9] = molecular target: HOXD13 (Homo sapiens, UniProt P35453 263-343, T313A)
Sequence of HOXD13 (Homo sapiens, UniProt P35453 263-343, T313A) (P35453 263-343 T313A): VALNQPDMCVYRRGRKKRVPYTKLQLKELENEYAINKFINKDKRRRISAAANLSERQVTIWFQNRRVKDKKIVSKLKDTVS

ALX3 [10] = molecular target: ALX3 (Homo sapiens, UniProt O95076 139-225, L168V)
Sequence of ALX3 (Homo sapiens, UniProt O95076 139-225, L168V) (O95076 139-225 L168V): as the sequence (O95076 139-225) above, with L30V counted along it

ALX3 [11] = molecular target: ALX3 (Homo sapiens, UniProt O95076 139-225, N203S)
Sequence of ALX3 (Homo sapiens, UniProt O95076 139-225, N203S) (O95076 139-225 N203S): as the sequence (O95076 139-225) above, with N65S counted along it

Sequence of ALX1 (Homo sapiens, UniProt Q15699 118-204, L144R) (Q15699 118-204 L144R): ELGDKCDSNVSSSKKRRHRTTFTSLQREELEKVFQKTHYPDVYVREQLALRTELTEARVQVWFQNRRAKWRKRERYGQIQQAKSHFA
Sequence of ALX1 (Homo sapiens, UniProt Q15699 118-204, L144V) (Q15699 118-204 L144V): as the sequence (Q15699 118-204 L144R) above, with R27V counted along it
Sequence of ALX3 (Homo sapiens, UniProt O95076 139-225, N203Q) (O95076 139-225 N203Q): as the sequence (O95076 139-225) above, with N65Q counted along it
Sequence of ALX1 (Homo sapiens, UniProt Q15699 118-204) (Q15699 118-204): as the sequence (Q15699 118-204 L144R) above, with R27L counted along it

For GTTATACA, the binding signal (ALX1 [1]) was 8.24 upbm affinity estimate (log intensity, higher = more binding, comparable within an allelic series), the binding signal (ALX1 [2]) was 8.23 upbm affinity estimate (log intensity, higher = more binding, comparable within an allelic series) and the binding signal (ALX1 [3]) was 8.43 upbm affinity estimate (log intensity, higher = more binding, comparable within an allelic series).

With CATTAAAG the binding signal (ALX1 [1]) was 9.86 upbm affinity estimate (log intensity, higher = more binding, comparable within an allelic series), the binding signal (ALX1 [2]) was 9.67 upbm affinity estimate (log intensity, higher = more binding, comparable within an allelic series) and the binding signal (ALX1 [3]) was 10.1 upbm affinity estimate (log intensity, higher = more binding, comparable within an allelic series).

In the case of CAATATTC, the binding signal (ALX1 [1]) is reported as 8.3 upbm affinity estimate (log intensity, higher = more binding, comparable within an allelic series), the binding signal (ALX1 [2]) is reported as 8.42 upbm affinity estimate (log intensity, higher = more binding, comparable within an allelic series) and the binding signal (ALX1 [3]) is reported as 8.48 upbm affinity estimate (log intensity, higher = more binding, comparable within an allelic series).

With AAAAATGT the binding signal (ALX1 [1]) was 8.02 upbm affinity estimate (log intensity, higher = more binding, comparable within an allelic series), the binding signal (ALX1 [2]) was 8.01 upbm affinity estimate (log intensity, higher = more binding, comparable within an allelic series) and the binding signal (ALX1 [3]) was 8.15 upbm affinity estimate (log intensity, higher = more binding, comparable within an allelic series).

For CACTATTA, the binding signal (ALX1 [1]) was 9.26 upbm affinity estimate (log intensity, higher = more binding, comparable within an allelic series), the binding signal (ALX1 [2]) was 9.02 upbm affinity estimate (log intensity, higher = more binding, comparable within an allelic series) and the binding signal (ALX1 [3]) was 9.61 upbm affinity estimate (log intensity, higher = more binding, comparable within an allelic series).

For TAATAATA, the binding signal (ALX3 [4]) was 8.57 upbm affinity estimate (log intensity, higher = more binding, comparable within an allelic series).

CGGGTTCC was tested, and the binding signal (ALX1 [1]) was 6.36 upbm affinity estimate (log intensity, higher = more binding, comparable within an allelic series), the binding signal (ALX1 [2]) was 6.23 upbm affinity estimate (log intensity, higher = more binding, comparable within an allelic series) and the binding signal (ALX1 [3]) was 6.28 upbm affinity estimate (log intensity, higher = more binding, comparable within an allelic series).

For CGCCTTCC, the binding signal (ALX1 [1]) was 6.24 upbm affinity estimate (log intensity, higher = more binding, comparable within an allelic series), the binding signal (ALX1 [2]) was 6.38 upbm affinity estimate (log intensity, higher = more binding, comparable within an allelic series) and the binding signal (ALX1 [3]) was 6.08 upbm affinity estimate (log intensity, higher = more binding, comparable within an allelic series).

ACATTTAG was tested, and the binding signal (ALX1 [1]) was 8.38 upbm affinity estimate (log intensity, higher = more binding, comparable within an allelic series), the binding signal (ALX1 [2]) was 8.16 upbm affinity estimate (log intensity, higher = more binding, comparable within an allelic series) and the binding signal (ALX1 [3]) was 8.56 upbm affinity estimate (log intensity, higher = more binding, comparable within an allelic series).

For AAATGATG, the binding signal (ALX1 [1]) was 8.1 upbm affinity estimate (log intensity, higher = more binding, comparable within an allelic series), the binding signal (ALX1 [2]) was 8.04 upbm affinity estimate (log intensity, higher = more binding, comparable within an allelic series) and the binding signal (ALX1 [3]) was 8.35 upbm affinity estimate (log intensity, higher = more binding, comparable within an allelic series).

CCCCCCCC was tested, and the binding signal (ALX1 [1]) was 6.17 upbm affinity estimate (log intensity, higher = more binding, comparable within an allelic series), the binding signal (ALX1 [2]) was 6 upbm affinity estimate (log intensity, higher = more binding, comparable within an allelic series) and the binding signal (ALX1 [3]) was 6.16 upbm affinity estimate (log intensity, higher = more binding, comparable within an allelic series).

In the case of ATTAAAAT, the binding signal (ALX3 [4]) is reported as 8.53 upbm affinity estimate (log intensity, higher = more binding, comparable within an allelic series), the binding signal (HOXD13 [5]) is reported as 10.6 upbm affinity estimate (log intensity, higher = more binding, comparable within an allelic series) and the binding signal (HOXD13 [6]) is reported as 11.4 upbm affinity estimate (log intensity, higher = more binding, comparable within an allelic series). For the same sequence, the binding signal (ALX3 [7]) was 11.2 upbm affinity estimate (log intensity, higher = more binding, comparable within an allelic series), the binding signal (ALX3 [8]) was 9.54 upbm affinity estimate (log intensity, higher = more binding, comparable within an allelic series) and the binding signal (HOXD13 [9]) was 11.4 upbm affinity estimate (log intensity, higher = more binding, comparable within an allelic series). For the same sequence, the binding signal (ALX3 [10]) was 9.23 upbm affinity estimate (log intensity, higher = more binding, comparable within an allelic series) and the binding signal (ALX3 [11]) was 8.6 upbm affinity estimate (log intensity, higher = more binding, comparable within an allelic series).

In the case of GGCTAGGA, the binding signal (ALX1 [1]) is reported as 6.64 upbm affinity estimate (log intensity, higher = more binding, comparable within an allelic series), the binding signal (ALX1 [2]) is reported as 6.63 upbm affinity estimate (log intensity, higher = more binding, comparable within an allelic series) and the binding signal (ALX1 [3]) is reported as 6.34 upbm affinity estimate (log intensity, higher = more binding, comparable within an allelic series).

CCTTTAAC was tested, and the binding signal (ALX1 [1]) was 8.41 upbm affinity estimate (log intensity, higher = more binding, comparable within an allelic series), the binding signal (ALX1 [2]) was 8.36 upbm affinity estimate (log intensity, higher = more binding, comparable within an allelic series) and the binding signal (ALX1 [3]) was 8.65 upbm affinity estimate (log intensity, higher = more binding, comparable within an allelic series).

For CCTTGCCG, the binding signal (ALX1 [1]) was 6.69 upbm affinity estimate (log intensity, higher = more binding, comparable within an allelic series), the binding signal (ALX1 [2]) was 6.58 upbm affinity estimate (log intensity, higher = more binding, comparable within an allelic series) and the binding signal (ALX1 [3]) was 6.55 upbm affinity estimate (log intensity, higher = more binding, comparable within an allelic series).

GGACCCAC was tested, and the binding signal (ALX1 [1]) was 6.45 upbm affinity estimate (log intensity, higher = more binding, comparable within an allelic series), the binding signal (ALX1 [2]) was 6.3 upbm affinity estimate (log intensity, higher = more binding, comparable within an allelic series) and the binding signal (ALX1 [3]) was 6.26 upbm affinity estimate (log intensity, higher = more binding, comparable within an allelic series).

With ATTTGTAA the binding signal (ALX1 [1]) was 9.13 upbm affinity estimate (log intensity, higher = more binding, comparable within an allelic series), the binding signal (ALX1 [2]) was 8.97 upbm affinity estimate (log intensity, higher = more binding, comparable within an allelic series) and the binding signal (ALX1 [3]) was 9.47 upbm affinity estimate (log intensity, higher = more binding, comparable within an allelic series).

With ATAATAAG the binding signal (ALX3 [4]) was 8.64 upbm affinity estimate (log intensity, higher = more binding, comparable within an allelic series).

CCTTGGCG was tested, and the binding signal (ALX1 [1]) was 6.13 upbm affinity estimate (log intensity, higher = more binding, comparable within an allelic series), the binding signal (ALX1 [2]) was 6.15 upbm affinity estimate (log intensity, higher = more binding, comparable within an allelic series) and the binding signal (ALX1 [3]) was 6.14 upbm affinity estimate (log intensity, higher = more binding, comparable within an allelic series).

With TATAATAA the binding signal (ALX3 [4]) was 8.61 upbm affinity estimate (log intensity, higher = more binding, comparable within an allelic series).

In the case of AGAAGGGC, the binding signal (ALX1 [1]) is reported as 6.58 upbm affinity estimate (log intensity, higher = more binding, comparable within an allelic series), the binding signal (ALX1 [2]) is reported as 6.68 upbm affinity estimate (log intensity, higher = more binding, comparable within an allelic series) and the binding signal (ALX1 [3]) is reported as 6.45 upbm affinity estimate (log intensity, higher = more binding, comparable within an allelic series).

With CATAATAA the binding signal (ALX3 [4]) was 8.54 upbm affinity estimate (log intensity, higher = more binding, comparable within an allelic series).

In the case of CGCCGAGA, the binding signal (ALX1 [1]) is reported as 6.15 upbm affinity estimate (log intensity, higher = more binding, comparable within an allelic series), the binding signal (ALX1 [2]) is reported as 6.32 upbm affinity estimate (log intensity, higher = more binding, comparable within an allelic series) and the binding signal (ALX1 [3]) is reported as 6.31 upbm affinity estimate (log intensity, higher = more binding, comparable within an allelic series).

For AATATTTA, the binding signal (ALX1 [1]) was 9.37 upbm affinity estimate (log intensity, higher = more binding, comparable within an allelic series), the binding signal (ALX1 [2]) was 9.47 upbm affinity estimate (log intensity, higher = more binding, comparable within an allelic series) and the binding signal (ALX1 [3]) was 9.54 upbm affinity estimate (log intensity, higher = more binding, comparable within an allelic series).

ATTGGAAA was tested, and the binding signal (ALX1 [1]) was 8.46 upbm affinity estimate (log intensity, higher = more binding, comparable within an allelic series), the binding signal (ALX1 [2]) was 8.23 upbm affinity estimate (log intensity, higher = more binding, comparable within an allelic series) and the binding signal (ALX1 [3]) was 8.59 upbm affinity estimate (log intensity, higher = more binding, comparable within an allelic series).

AATGAATG was tested, and the binding signal (ALX1 [1]) was 9.18 upbm affinity estimate (log intensity, higher = more binding, comparable within an allelic series), the binding signal (ALX1 [2]) was 9 upbm affinity estimate (log intensity, higher = more binding, comparable within an allelic series) and the binding signal (ALX1 [3]) was 9.33 upbm affinity estimate (log intensity, higher = more binding, comparable within an allelic series).

With AACTAAGT the binding signal (ALX1 [1]) was 8.49 upbm affinity estimate (log intensity, higher = more binding, comparable within an allelic series) and the binding signal (ALX1 [3]) was 8.92 upbm affinity estimate (log intensity, higher = more binding, comparable within an allelic series).

For CGGGTGAG, the binding signal (ALX1 [1]) was 6.48 upbm affinity estimate (log intensity, higher = more binding, comparable within an allelic series), the binding signal (ALX1 [2]) was 6.58 upbm affinity estimate (log intensity, higher = more binding, comparable within an allelic series) and the binding signal (ALX1 [3]) was 6.62 upbm affinity estimate (log intensity, higher = more binding, comparable within an allelic series).

For AATTGGTC, the binding signal (ALX1 [1]) was 9.84 upbm affinity estimate (log intensity, higher = more binding, comparable within an allelic series), the binding signal (ALX1 [2]) was 9.58 upbm affinity estimate (log intensity, higher = more binding, comparable within an allelic series) and the binding signal (ALX1 [3]) was 10.2 upbm affinity estimate (log intensity, higher = more binding, comparable within an allelic series).

In the case of AAATGGGA, the binding signal (ALX1 [1]) is reported as 8.33 upbm affinity estimate (log intensity, higher = more binding, comparable within an allelic series), the binding signal (ALX1 [2]) is reported as 8.01 upbm affinity estimate (log intensity, higher = more binding, comparable within an allelic series) and the binding signal (ALX1 [3]) is reported as 8.46 upbm affinity estimate (log intensity, higher = more binding, comparable within an allelic series).

With CGGACGGA the binding signal (ALX1 [1]) was 6.3 upbm affinity estimate (log intensity, higher = more binding, comparable within an allelic series), the binding signal (ALX1 [2]) was 6.37 upbm affinity estimate (log intensity, higher = more binding, comparable within an allelic series) and the binding signal (ALX1 [3]) was 6.28 upbm affinity estimate (log intensity, higher = more binding, comparable within an allelic series).

In the case of AGCTACGA, the binding signal (ALX1 [1]) is reported as 6.35 upbm affinity estimate (log intensity, higher = more binding, comparable within an allelic series), the binding signal (ALX1 [2]) is reported as 6.56 upbm affinity estimate (log intensity, higher = more binding, comparable within an allelic series) and the binding signal (ALX1 [3]) is reported as 6.35 upbm affinity estimate (log intensity, higher = more binding, comparable within an allelic series).

With AGATCATC the binding signal (ALX1 [1]) was 7.78 upbm affinity estimate (log intensity, higher = more binding, comparable within an allelic series), the binding signal (ALX1 [2]) was 7.76 upbm affinity estimate (log intensity, higher = more binding, comparable within an allelic series) and the binding signal (ALX1 [3]) was 7.9 upbm affinity estimate (log intensity, higher = more binding, comparable within an allelic series).

In the case of ACTTATTA, the binding signal (ALX3 [4]) is reported as 8.57 upbm affinity estimate (log intensity, higher = more binding, comparable within an allelic series).

With ACCCGCGT the binding signal (ALX1 [1]) was 6.47 upbm affinity estimate (log intensity, higher = more binding, comparable within an allelic series), the binding signal (ALX1 [2]) was 6.51 upbm affinity estimate (log intensity, higher = more binding, comparable within an allelic series) and the binding signal (ALX1 [3]) was 6.45 upbm affinity estimate (log intensity, higher = more binding, comparable within an allelic series).

With CCGACGCG the binding signal (ALX1 [1]) was 6.16 upbm affinity estimate (log intensity, higher = more binding, comparable within an allelic series), the binding signal (ALX1 [2]) was 6.27 upbm affinity estimate (log intensity, higher = more binding, comparable within an allelic series) and the binding signal (ALX1 [3]) was 6.71 upbm affinity estimate (log intensity, higher = more binding, comparable within an allelic series).

For AGTTACTG, the binding signal (ALX1 [1]) was 8.01 upbm affinity estimate (log intensity, higher = more binding, comparable within an allelic series), the binding signal (ALX1 [2]) was 7.88 upbm affinity estimate (log intensity, higher = more binding, comparable within an allelic series) and the binding signal (ALX1 [3]) was 8.32 upbm affinity estimate (log intensity, higher = more binding, comparable within an allelic series).

For AGCAATAT, the binding signal (ALX1 [1]) was 8.17 upbm affinity estimate (log intensity, higher = more binding, comparable within an allelic series), the binding signal (ALX1 [2]) was 8.11 upbm affinity estimate (log intensity, higher = more binding, comparable within an allelic series) and the binding signal (ALX1 [3]) was 8.09 upbm affinity estimate (log intensity, higher = more binding, comparable within an allelic series).
